In all, about 220,000 compounds went through this assay and about 2,400 (1.1%) were called active. Inconclusive results (about 7%) are left out. The sample holds actives, similar compounds and a random draw of the others, so the mix is not that of the screen. Values without a mark were called inactive. Calls follow the shape of the dose curve; as a rule, active = well fitted inhibition curve with a large enough effect; inconclusive = small, poorly fitted or top-dose-only effect, or effect the other way; inactive = no such curve, though single readings can be large or run the other way.
Assay: qHTS Multiplex Assay to Identify Dual Action Probes in a Cell Model of Huntington: Aggregate Formation (GFP); also: nearly all actives have a fitted effect of over 60% in size
Details: PC12 HttQ103-GFP aggregates, Acumen cytometry, 40 h; series mostly up to 9.22 µM; activity change, negative = inhibition: at the top concentration
Source text: NIH Chemical Genomics Center [NCGC]
NIH Molecular Libraries Probe Production centers Network [MLPCN]
Assay Submitter (PI): Wei Zheng
Huntington's disease is a neurodegenerative disorder caused by a trinucleotide repeat expansion in Exon 1 of the Huntingtin gene. The CAG trinucleotide encodes glutamine and polyglutamine expansions cause cell death in selective areas of the brain. Huntington polyglutamine repeats have the tendency to form aggregates which are observable in later stages of the disease. The exact nature of the aggregates, whether toxic, protective, or insignificant, is unclear.
A stable PC12 cell line containing a gene fusion of Exon 1 of the Huntingtin gene linked to GFP under the control of the inducible ecdysone promoter were used as the cell-based model of Huntington Disease for high throughput screening. Exon 1 of the Huntingtin gene contained an expansion of 103 polyglutamines (Q103) which, when expressed, caused cell death and distinct, bright GFP aggregates. The amount of cell death and the size and intensity of GFP aggregates increased over time and induction level. The cell death were quantified with a measurement of ATP content in the cells. A maximal 40-50% of cell death was observed when the Huntington gene was induced in this cell line.
We optimized this assay in a homogeneous 1536 well format. A quantitative high throughput screen (qHTS) was conducted on the PC12 cells which were induced to express the toxic fusion construct. Small molecules which reduced aggregate formation were identified bu using a laser scanning cytometer calibrated to detect the aggregates in cell lysates.
PC12 cells stably containing a construct with an ecdysone inducible promoter expressing GFP fused to the exon 1 of HTTQ103 (Huntington protein which containing a 103 ployglutamine expansion) were used.
NCGC Assay Protocol Summary:
Sequence, Parameter, Description
1, Reagent, 5 uL 1500 cells/well 1536 TC treated White clear bottom plate
2, Compound, 23 nL Tebufenozide inducer (100 nM final) to all columns
3, Compound, 23 nL 40 uM to 0.5 nM Libraries
5, Reagent, 5 ul ATPLite cell death assay reagent
6, Detector, Aggregate quantitation by Acumen Explorer
Media consisted of phenol red free DMEM + 5% equine serum (Hyclone # SH30072.03 ), 5% supplemented Bovine Calf Serum (Hyclone # SH30074.03 ), 1x pen/strep, no G418
Acumen Explorer was used to quantitate GFP aggregates using the following criteria: […] laser excitation, 500-530 nm emission, the PMT was set at a voltage of 450 volts, and objects ranging in size of […] in size having a signal of 6 STDEV above background were collected.
Control columns: 1 = DMSO, 2= 2 uM teb dilns (1:1), 4 = 100 nM Teb inducer. Sample columns received 100 nM Teb.
% is scaled to controls: 0 for no effect and ±100 for the full control effect; potency is read from the fitted curve at half-maximal effect.

| SMILES | activity change, negative = inhibition | Potency |
| --- | --- | --- |
| COc1ccc(-n2c(-c3ccccc3)nc3ccccc3c2=O)cc1 | -2.76% |  |
| O=C(N/N=C/c1ccc([N+](=O)[O-])o1)c1cc([N+](=O)[O-])cc([N+](=O)[O-])c1O | 8.73% [at 46.1 µM] |  |
| O=Cc1cn(Cc2ccc(F)cc2Cl)c2ccccc12 |  | 10 µM (active) |
| CCCn1c(C(=O)c2ccccc2OC)nc2ccccc21 | 5.56% |  |
| C=CCN1CCC23c4c5ccc(O)c4O[C@H]2C(=O)CC[C@@]3(O)C1C5 (stereo not given in full) | -12.6% [at 46.1 µM] |  |
| CCCCC(=O)N/N=C/c1c(O)n(CCC2=CCCCC2)c(=O)[nH]c1=O | 7.87% |  |
| CN1CCN(/N=C/c2c[nH]c3ccccc23)CC1 | -7.16% |  |
| CC(C)c1ccc(-n2c(O)c(/C=N/N3CCOCC3)c(=O)[nH]c2=S)cc1 | -11.4% |  |
| CCCCC(=O)N/N=C/c1c(O)n(CC)c(=S)n(CC)c1=O |  | 3.98 µM (active) |
| CC(Cc1ccccc1)NC=O (stereo not given) | 7.73% [at 46.1 µM] |  |
| CCCCCn1c(=O)c(C(=O)Nc2c(C)n(C)n(-c3ccccc3)c2=O)c(O)c2ccccc21 | -4.15% [at 46.1 µM] |  |
| Cc1ncc(CC(=O)n2cc(C(=O)c3cc(Cl)ccc3O)cn2)s1 |  | 14.1 µM (active) |
| CC1C2Cn3c(nc4ccccc43)C1N(C)O2 (stereo not given) | -32.9% |  |
| CCCCCn1c(=O)c(C(=O)NCc2ccccn2)c(O)c2ccccc21 |  | 31.6 µM (active) |
| COC([CH2][Hg])CNC(=O)c1ccccc1OCC(=O)O (stereo not given) | 7.98% [at 46.1 µM] |  |
| CC[N+]1(CCOC(=O)C(O)(c2ccccc2)c2ccccc2)CCCCC1 | 0.998% [at 46.1 µM] |  |
| CCCCC(=O)N/N=C/c1c(O)n(-c2ccccc2)c(=O)[nH]c1=O | -6.96% |  |
| CN1CCCC(=C(c2cccs2)c2cccs2)C1 | 12.7% [at 46.1 µM] |  |
| COc1cccc(CN2CCCC(C(=O)c3ccccc3SC)C2)c1O (stereo not given) | 7.86% |  |
| c1ccc2sc(SNC3CCCCC3)nc2c1 | 4.56% [at 46.1 µM] |  |
